Pf growth 96h = P. falciparum growth inhibition at 96 hour, primary screen for plastid delayed-death inhibitors. Potency, µM (doses to about 28.7 µM), for inactives: top-dose activity change, negative = inhibition, actives largely listed as inhibitors. 320,000 compounds, 6.9% hits. P. falciparum luciferase reporter growth, 96 h; note: % is set by controls: 0 for no effect and ±100 for the full control effect
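P. falciparum expressing integrated firefly luciferase, in erythrocytes at 2% hematocrit, 0.05% parasitemia, incubated with compounds 96 h at 37 C, 5% CO2. Growth inhibition read as loss of luminescence; two-generation exposure targets delayed-death apicoplast inhibitors.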
Pf growth 48h = P. falciparum growth inhibition at 48 hours (one generation) | P. falciparum luciferase growth in erythrocytes, 48 h | Potency, µM (doses to about 28.7 µM), for inactives: top-dose activity change, negative = inhibition, most hits filed as inhibitors | 310,000 compounds, 5.9% hits | AID 504832; note: % is set by controls: 0 for no effect and ±100 for the full control effect
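Growth was read as firefly luciferase luminescence after a 48 h, 37 C, 5% CO2 exposure of compounds to reporter-bearing P. falciparum cultures (0.1% parasitemia, 2% hematocrit final) in Albumax-supplemented RPMI 1640.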
Sm TGR inh = S. mansoni TGR enzyme inhibition; Q962Y6; purified TGR, DTNB reduction, TNB absorbance 405 nm; Potency, µM (doses to about 114 µM), inactives show at the highest dose activity change, negative = inhibition, actives largely listed as inhibitors; 360,000 compounds, 3% hits; AID 485364; note: % is set by controls: 0 for no effect and ±100 for the full control effect; nearly all actives have a fitted effect of over 60% in size
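TGR 20 nM + NADPH 100 uM (dispensed conc.), cpd preinc 15 min RT; start with NADPH (500 uM addition) then DTNB (15 mM addition). Kinetic TNB absorbance, 405 nm filter. Four-parameter Hill fit across titration.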
NS1 inh = blocks influenza NS1 protein function | Potency, µM (highest dose often 46.1 µM), for inactives: top-dose activity, positive = more growth | 270,000 compounds, 0.4% hits | AID 2326; calls by dose curve; note: actives are rising curves; nearly all actives have a fitted effect of over 50% in size
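Compounds were scored for reversing the slow growth caused by influenza A NS1 in S. cerevisiae, measured by optical density at 600 nm. Assay medium contained 2% galactose at pH 6.0; NS1-free yeast of the same strain were the positive control.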
AMA1-RON2 inh = disrupts binding of P. falciparum AMA1 to RON2. Potency, µM (top dose mostly 58.2 µM), inactives show top-dose activity change, negative = inhibition, most hits filed as inhibitors. AID 720542. AlphaScreen AMA1-biotinylated RON2 peptide binding. 360,000 compounds, 0.2% hits;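 note: 0% = vehicle wells and -100% = peptide control; nearly all actives have a fitted effect of over 45% in size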
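AMA1 (3D7) with his tag at 25 nM final met compounds first, then biotinylated RON2 peptide at 25 nM; detection used donor plus acceptor beads, 10 µg/mL apiece, read by AlphaScreen after 30 min at room temperature.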
An asterisk follows results filed as active; ? = inconclusive; . = no result given; [ ] = remark or other dose. The list is not random: actives were taken first. Their share in the collection is about 11%. Unless noted, calls come from the whole dose curve; as a rule, active = well fitted curve in the direction sought with a large enough effect; inconclusive = small, poorly fitted or top-dose-only effect, or another doubt; inactive = no such curve, though single readings can be large; an effect the other way counts as inactive or inconclusive. Potency is the fitted concentration of half-maximal effect.

SMILES | Pf growth 96h | Pf growth 48h | Sm TGR inh | NS1 inh | AMA1-RON2 inh
COc1ccc(S(=O)(=O)N2CCOCC2)cc1NC(=O)c1cccc2c(=O)c(C)c(-c3ccccc3)oc12 | 2.1µM* | 5.2µM* | -9% | 5% | -5%
CCOC(=O)Nc1ccc2c(c1)N(C(=O)CCN(CC)CC)c1ccccc1S2=O (stereo unspecified) | 82% | 11% | 4.5µM* | -5% | 0%
O=C(c1ccccc1)N1N=C(c2ccco2)CC1c1cccs1 (stereo unspecified) | 34%[5.75 µM] | -11% | 35µM* | 1% | -19%
CCN(CC(=O)Nc1cccc(C(C)=O)c1)S(=O)(=O)c1ccccc1 | 9.3µM* | ? | ? | 6% | -1%
CCN(CC(=O)Nc1cccc(C(C)=O)c1)S(=O)(=O)c1ccc(OC)cc1 | . | 4% | ? | -6% | 4%
CN(C)c1nc(N)nc(CSc2nc3cc(Cl)ccc3o2)n1 | . | 57% | -1% | 3% | -1%
O=[N+]([O-])c1ccc2c(c1)S(=O)c1ccccc1-2 (stereo unspecified) | ? | 8.3µM* | -25% | 0% | -3%
CCc1ccc(N(CC(=O)NC2CC2)S(=O)(=O)c2ccc(C)cc2)cc1 | 19% | 2% | 40µM* | 9% | 3%
O=C(CCCCCN1C(=O)C2C3C=CC(C3)C2C1=O)Nc1nccs1 (stereo unspecified) | 2.3µM* | . | -12% | 1% | -5%
O=C(NNC(=S)NC(=O)c1ccccc1[N+](=O)[O-])c1ccccc1 | 10% | ? | -19% | -11% | 33%
COC(=O)c1ccc(NC(=O)CN2CCN(c3ccccc3C)CC2)cc1 | 9.3µM* | 16% | 0% | -29% | 3%
Cc1ccc(S(=O)(=O)Nc2nc3n(n2)C(c2ccc(Cl)cc2)C=C(c2ccccc2)N3)cc1 (stereo unspecified) | . | . | 2% | . | .
O=C(c1cc2ccccc2o1)N(Cc1ccco1)Cc1cccs1 | 0% | ? | 32µM* | . | -14%
O=C(Nc1nc2c(s1)CCCC2)c1nn(Cc2ccccc2)c(=O)c2ccccc12 | ? | ? | 6% | 16% | -13%
CC(C)OCCCNC(=O)c1ccc2c(c1)N(Cc1c(F)cccc1Cl)C(=O)c1ccccc1S2 | . | . | 11% | . | .
Cc1ccc(-c2nnn(CC(=O)N(Cc3cccs3)C(C(=O)NCC3CCCO3)c3ccco3)n2)o1 (stereo unspecified) | 0% | ? | . | -7% | -2%
Cc1ccc(-c2nn(-c3ccccc3)cc2C(=O)N2CCN(C3CCS(=O)(=O)C3)CC2)cc1 (stereo unspecified) | ? | -8% | 0% | . | 1%
O=C(NCCS(=O)(=O)NCc1cccs1)c1ccccc1 | . | . | . | . | -8%
O=C(O)CCc1ccc(-c2ccc(Br)cc2)n1-c1ccccc1O | . | . | -18% | . | .
O=C(Cc1ncn[nH]1)NCCc1ccccc1 | 7.4µM* | . | -6% | 7% | 32%
N#CC1=C(N)Oc2c(c(=O)sc3ccccc23)C1c1cccnc1 (stereo unspecified) | 12% | -4% | 1% | . | 8%
COc1ccc(-c2noc(C3CCCN(S(=O)(=O)c4cccc(Cl)c4C)C3)n2)cc1OC (stereo unspecified) | ? | 13µM* | 23% | 7% | -7%
CCOC(=O)[C@]12CCCC=C1N(Cc1ccc3c(c1)OCO3)C(=O)[C@H](CC(=O)NCC13CC4CC(CC(C4)C1)C3)C2 | . | . | . | . | -19%
CCOC(=O)c1c(C)[nH]c(C)c1S(=O)(=O)N(C)CC(=O)NCc1cccc(Br)c1 | 12µM* | ? | -9% | -12% | -4%
Cc1cc(C)nc(NS(=O)(=O)c2ccc(NC(=O)c3ccc4c(c3)OCCO4)cc2)n1 | 16% | 1% | -1% | 0% | 33%
C=C(C)CSc1nnc([C@H](CCSC)NC(=O)OC(C)(C)C)o1 | 10µM* | . | -13%[11.4 µM] | -7% | 0%
O=C(N/N=C/C(Br)=C\c1ccccc1)c1ccco1 | 4.1µM* | 2.6µM* | ? | -68% | 2%
c1cc2c(cc1OCCNC1CCCC1)CCC2 | 12µM* | -18% | -1% | 8% | .
COc1ccccc1-c1csc(NC(=O)c2cc(-c3cccs3)nc3ccccc23)n1 | 7.4µM* | ? | 2% | ? | 0%
COc1ccc(NC(=O)Cn2ccn(-c3ccc(C)c(C)c3)c(=O)c2=O)cc1Cl | . | . | 1% | . | .

Assay outcomes: PubChem BioAssay, National Center for Advancing Translational Sciences (NCATS)
